Laboratory results taken from PubChem BioAssay (Tox21).
Inconclusive results are not listed. Unmarked numbers belong to inactive results. The source made the active and inactive calls. Calls follow the shape of the dose curve; as a rule, active = well fitted cell-killing curve with a large enough effect in the repeat runs; inconclusive = weak or mixed curves, or effect the other way; inactive = flat fitted curve, though single readings scatter.

Test: cAMP Responsive Elements (CRE) small molecule antagonists, cell-based qHTS assay: qHTS cell viability counter screen (AID 2060913); also: nearly all actives have a fitted effect of over 40% in size
Settings: CRE-bla HEK293T viability, CellTiter-Glo luminescence, 5 h; series mostly up to 92.4 µM; viability change, negative = cytotoxic: at the top concentration
From the text: U.S. Tox21 Program National Center for Advancing Translational Sciences [NCATS] Division of Preclinical Innovation [DPI] U.S. Environmental Protection Agency [EPA] National Institutes of Environmental Health Sciences [NIEHS] National Toxicology Program [NTP] U.S. Food and Drug Administration [FDA] Tox21 Assay Overview: CREB (cyclic-AMP Responsive Element Binding Protein) is a cellular transcription factor. It binds to certain DNA sequences called cAMP Responsive Elements (CRE) and regulates the transcription of the genes. […] This cell line can be used to find agonists/antagonists of the cyclic AMP signaling pathway. The activation of the report gene under culture conditions can be detected by fluorescence intensity. This cell line has been used to screen the Tox21 10K compound library to identify agonists that induce oxidative stress. The cytotoxicity of the Tox21 compound library against the CRE-bla cell line was tested in parallel by measuring the cell viability using CellTiter-Glo assay (Promega, Madison, WI) in the same wells.
Tox21 Assay Protocol Summary: CRE-bla Hek 293T cells were suspended in assay medium (DMEM containing 10% dialyzed FBS, 0.1 mM NEAA, 1 mM sodium pyruvate and 25 mM HEPES) and dispensed at 2,000 cells/4 uL /well into 1536-well black wall/clear bottom plates using a Multidrop Combi (ThermoFisher Scientific, Waltham, MA) dispenser. After the assay plates were incubated at 37 C/5% CO2 for 18 hrs, 23 nL of compounds dissolved in DMSO, positive controls or DMSO only was transferred to the assay plate by a pintool workstation (Kalypsys, San Diego, CA), followed by addition of 1 uL of 1.25uM NKH477 (0.25 uM as final concentration) in assay medium using a Flying Reagent Dispenser (Aurora Discovery, San Diego, CA). The plates were incubated at 37 C and 5% CO2 for 3 hrs. Then 1 uL of LiveBLAzer B/G FRET substrate (Invitrogen, Carlsbad, CA) was added to each well using Bioraptr Flying Reagent Dispenser (FRD, Aurora Discovery, San Diego, CA). The plates were incubated at room temperature for 2 h, then fluorescence intensities were measured using an Envision plate reader (PerkinElmer, Shelton, CT) at Excitation 405nm, Emission 460nm and 530nm. The % activity was determined from the ratio of 460nm/530nm. For cell viability readout that measures cytotoxicity, 4 uL /well of CellTiter-Glo reagent was added into the assay plates using Bioraptr FRD. After 30 min incubation at room temperature, the luminescence intensity in the assay plates was measured using a ViewLux (PerkinElmer, Shelton, CT) plate reader.
% is scaled to controls: 0 for no effect and ±100 for the full control effect; potency is read from the fitted curve at half-maximal effect.

| SMILES | viability change, negative = cytotoxic | Potency |
| --- | --- | --- |
| CC(=O)O[C@@H]1C(=O)O[C@@H]2[C@H]1OC(=O)[C@@H]2OC(C)=O | 4.28% [at 42.5 µM] |  |
| C1CNCCN1 |  | inactive |
| CC(C)c1ccc(C=O)cc1 | 5.31% |  |
| C=CC(C)(CCC=C(C)C)OC=O (stereo not given) | -1.4% |  |
| O=C1OC(=O)c2cc([N+](=O)[O-])ccc21 | -5.36% |  |
| C[C@@H]1C[C@H]2O[C@@]3(O[C@@H]2C(C)(C)O)[C@H](O)[C@@]2(C)[C@@H]4CC[C@H]5C(C)(C)[C@@H](O[C@@H]6OC[C@@H](O)[C@H](O)[C@H]6O)CC[C@@]56C[C@@]46CC[C@]2(C)[C@@H]13 | -4.01% [at 42.5 µM] |  |
| NC(=O)OCC(COC(N)=O)c1ccccc1 |  | inactive |
| Cc1ccccc1N=C(N)N=C(N)N | 0.778% |  |
| Cc1cccc(C)c1NC(=O)CN1CCN(CCCC(c2ccc(F)cc2)c2ccc(F)cc2)CC1 | 3.34% [at 42.5 µM] |  |
| Cc1ccsc1/C=C/C1=NCCCN1C | -0.697% [at 42.5 µM] |  |
| Cc1ccc(S(=O)(=O)O)c(C)c1 | -4.42% |  |
| CCCCCCCCCCCCCC[n+]1ccccc1 |  | 48.6 µM (active) |
| CC(C)c1ccccc1 | 0.969% |  |
| CC1CCCC1 | -3.26% |  |
| NC(N)=NCCN1CCCCCCC1 | 0.247% [at 0.349 µM] |  |
| CN(C)CCOC(c1ccccc1)c1ccc(Br)cc1 (stereo not given) | -3.5% [at 42.5 µM] |  |
| O=c1[nH]ncc2ccccc12 | 4.96% |  |
| CCN1CCC[C@H]1CNC(=O)c1cc(S(N)(=O)=O)ccc1OC | 5.98% [at 42.5 µM] |  |
| Cc1cnccn1 | 5.55% |  |
| O=C1NCCN1 | 0.736% |  |

| SMILES | viability change, negative = cytotoxic | Potency |
| --- | --- | --- |
| O=C1Nc2ccccc2C1=O | -15.1% |  |
| c1ccc2c(c1)c1cccc3ccc4cccc2c4c31 |  | inactive |
| COC(=O)CC(=O)OC |  | inactive |
| Cc1cc(C)c(O)c(C(C)(C)C)c1 | -11.7% |  |
| OCCC(O)CO (stereo not given) | 20.2% |  |
| c1ccc2c(c1)-c1cccc3c1c-2cc1ccccc13 |  | inactive |
| ClCCCl | -8.11% |  |
| C=CC(=O)NCOCC(C)C | 1.08% |  |
| Oc1ccc(Sc2ccc(O)cc2)cc1 | -0.88% |  |
| CC(C)C(=O)C(C)C | -9.28% |  |
| CCCC[P+](CCCC)(CCCC)CCCC |  | inactive |
| CCOC(=O)c1ccccc1C | -9.25% |  |
| CCCCCCCCCCCCCCC | 2.9% |  |
| O=S(=O)(O)c1cccc(S(=O)(=O)O)c1 | 8.21% |  |
| CC1=CC(C)C(C=O)C(C)C1 (stereo not given) | 10.9% |  |
| CCCCCCCCCCCCSCCOCCO | 0.0013% [at 42.5 µM] |  |
| CC(C)=CCC/C(C)=C/C=O |  | inactive |
| O=[N+]([O-])c1ccc(O)cc1 |  | inactive |
| CN(C)CCCN(C)C | 8.18% [at 8.39 µM] |  |
| O=c1c(O)c(-c2ccc(O)c(O)c2)oc2cc(O)cc(O)c12 | 9.2% |  |
